Screening results: PubChem BioAssay, National Center for Advancing Translational Sciences (NCATS)
CHX counter: Cycloheximide Counterscreen for Small Molecule Inhibitors of Shiga Toxin; cell reporter, cycloheximide protein synthesis inhibition counterscreen; max response, %; 300,000 compounds, 12% hits; in the data active = max response mostly above about 13%, no sharp cut-off; inactive = mostly below about 14%; note: read at 38.3 µM for the half of the compounds with a filed dose
Shiga toxin inh: A qHTS for Small Molecule Inhibitors of Shiga Toxin. 290,000 compounds, 9.2% hits. AID 2315, 2010. Vero cells, Shiga toxin protein synthesis inhibition reporter. inhibition, % at 38.7 µM; in the data active = inhibition mostly above about 28%, no sharp cut-off; inactive = mostly below about 43%
Lassa entry inh: qHTS for Inhibitors of binding or entry into cells for Lassa Virus; Lassa virus pseudotype entry inhibition, cell reporter; Potency, µM (doses to about 37.9 µM), hits mostly inhibitors; 300,000 compounds, 1.2% hits; AID 540256, 2011; calls by dose curve; tested in HEK293 cells; note: nearly all actives have a fitted effect of over 50% in size
MARV entry inh: qHTS for inhibitors of binding or entry into cells for Marburg Virus | Marburg virus pseudotyped entry inhibition, cell reporter | Potency, µM (titrated, usually from 37.8 µM), hits mostly inhibitors | 300,000 compounds, 1.8% hits | AID 540276, 2011; calls by dose curve; tested in HEK293 cells
FMDV inh: High Throughput Screening for Foot and Mouth Disease Virus Antivirals. FMDV antiviral cell-based qHTS. Potency, µM (titrated, usually from 57.9 µM), usual class: inhibitors. 410,000 compounds, 1.2% hits. AID 1159524, 2015; calls by dose curve; tested in HEK293T cells; note: read-out not given here; nearly all actives have a fitted effect of over 45% in size
HCV inh: qHTS Assay for Inhibitors of Hepatitis C Virus (HCV); Huh7.5.1 HCVcc-Cre infection, luciferase reporter, 44 h; Potency, µM (titrated, usually from 41.8 µM), actives largely listed as inhibitors; 340,000 compounds, 3.4% hits; AID 651820, 2012; active = well fitted inhibition curve with a large enough effect; inconclusive = small, poorly fitted or top-dose-only effect, or another doubt; inactive = no such curve, though single readings can be large or run the other way
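1,000 cells/well; 4 h culture; + compound; + HCVcc-Cre (~0.5 moi); 44 h; luciferase substrate, RT 15 min; read 15 sec.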
A number is an active result; . = inactive; ? = inconclusive; / = no result shown; + = active, no number. Hits are enriched below; roughly 13% of the tested compounds scored in any of these assays.

SMILES	CHX counter	Shiga toxin inh	Lassa entry inh	MARV entry inh	FMDV inh	HCV inh
COC(C(=O)Nc1cccc(F)c1)c1ccccc1 (stereo not drawn)	.	.	.	.	.	.
CC(C)c1ccc2c(c1)CCC1C(C)(CN)CCCC21C (stereo not drawn)	.	.	?	10µM	?	?
O=C(OC1CCN(c2ncc(C(F)(F)F)cc2Cl)CC1)c1ccc(Cl)cc1	.	.	.	.	.	.
C=CCOC(=O)C1=C[C@@H](c2ccc(C(F)(F)F)cc2)[C@H](CCCO)[C@@H](OCC)O1	.	.	/	/	?	.
COc1cc(SC)ccc1C(=O)Nc1ccc2c(c1)OCCO2	34	.	12µM	?	.	?
O=C(NCc1ccccn1)Nc1ccc(F)cc1F	.	.	/	/	.	.
O=C(N/N=C/c1cccc(OC2CSC2)c1)c1ccccc1O	26.3	.	.	?	.	.
O=C(c1cc2c(s1)-c1ccccc1OC2)N1CCC2(CC1)OCCO2	39.8	38.6	.	.	.	.
O=C(NC1CCc2ccccc21)c1cc(COc2ccc(F)cc2Cl)on1 (stereo not drawn)	.	.	/	/	.	.
COc1ccc(/C=N/Nc2cc(C)nc(-n3nc(C)cc3C)n2)cc1	.	.	?	16µM	32µM	?
COc1ccc(Nc2nc(C)c(C(C)=O)s2)cc1	/	/	/	/	.	/
Cc1ccc(C2CC(c3ccco3)=NN2S(C)(=O)=O)cc1 (stereo not drawn)	28.0	40.1	?	.	.	.
CCc1ccc(NC(=O)NC2CCCCCCC2)cc1	53	119	?	?	.	.
CC(=O)Nc1ccc(NC(=O)c2nc(S(=O)(=O)Cc3ccc(F)cc3)ncc2Cl)cc1	/	/	?	?	32µM	/
Nc1ncnc2c1ncn2[C@@H]1O[C@H](CO)C[C@H]1O	/	/	/	/	.	10µM
O=C(Nc1nnc(SCc2ccccc2F)s1)C1=COCCO1	57	116	.	?	.	.
COc1ccc(COc2ccc3ccc(=O)oc3c2)cc1	69.0	70.2	/	/	.	.
CC1(C)CC(=O)c2c(noc2-c2ccccc2)C1	31	58	.	.	.	.
O=C(COc1ccc(Br)cc1Cl)NC(=O)NCc1ccccc1	.	.	?	.	.	.
O=C(NCCc1ccc2c(c1)OCCO2)c1cccc(F)c1	51	43	.	.	.	?
COc1ccc(OC)c(NS(=O)(=O)c2ccc3c(c2)C(C)(C)C(=O)N3C)c1	.	.	.	/	.	.
CC(=O)Nc1ccc(NC(=O)C2CCCCC2C(=O)O)cc1 (stereo not drawn)	.	.	.	.	.	.
O=C(O)c1csc(-c2cccc(Cl)c2)n1	9.7	.	/	/	.	.
Cc1ccccc1NC(=O)Nc1cc(-c2ccccc2)nn1C	36	82	?	?	.	.
Cc1ccsc1C(=O)NNC(=O)C1CC=CCC1C(=O)O (stereo not drawn)	45	+	.	?	.	.
SMILES	CHX counter	Shiga toxin inh	Lassa entry inh	MARV entry inh	FMDV inh	HCV inh
O=c1cc(-c2ccccc2)[nH]c2cc(Cl)ccc12	.	.	?	?	.	.
O=Cc1c(C(=O)O)n(Cc2ccccc2Cl)c2ccccc12	.	.	.	.	.	.
COc1ccc(N2CCN(C(=O)c3ccc4c(c3)CC(c3ccccc3)OC4=O)CC2)cc1 (stereo not drawn)	/	/	?	.	.	.
NS(=O)(=O)c1cccc(NC(=O)CCCC2CCCCC2)c1	.	60	.	?	.	.
O=C(NCc1ccccc1)Nc1cccn(Cc2ccc(Cl)cc2)c1=O	.	.	/	/	.	.
CCOc1ccc2nc(NC(=O)c3cccnc3)sc2c1	75	122	?	?	.	.
COC(=O)c1ccc(CNC(=O)COC(=O)COc2ccc(OC)cc2)cc1	.	.	.	?	.	.
CCc1ccc(C2NC(=S)NC3=C2C(=O)N(c2ccccc2OC)C(c2ccc(CC)cc2)N3)cc1 (stereo not drawn)	.	.	.	.	?	.
COc1cc(/C=N/N2C(=O)C3C4C=CC(CC4)C3C2=O)ccc1O (stereo not drawn)	.	57	.	.	.	.
Oc1c(/C=N/c2ncn[nH]2)ccc2ccccc12	27	66	.	.	.	.
COc1ccccc1CNc1nc(NCc2ccc3occc3c2)c2sccc2n1	/	/	/	/	25µM	/
Cc1ccccc1CNC(=O)C1CCN(c2nnc(N3CCCC3=O)s2)CC1	.	.	/	/	.	.
